# Data from PubChem BioAssay.
# Where “and” joins values, the source holds several entries; their conditions need not be identical. Equal values may be shown once. Calls of active or inactive are those of the source. Unless noted, the rule behind the calls is not given here.
# Legend:
# [1] = P. berghei load reduction in hepatocytes – cell-based, HepG2, luciferase luminescence, HepG2 viability, primary screen (AID 624349; in the data active = parasite load remaining mostly below about 12%, no sharp cut-off; inactive = mostly above about 10%;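 note: 100% = mean of DMSO negative control wells on the same plate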); details: P. berghei liver stage in HepG2, luciferase luminescence, concentration not given here; parasite load remaining: stronger effect = lower value; viability: measured here: HepG2 viability without parasites
# [2] = signal quenchers or enhancers, Cy5 substrate/SSB – biochemical, NIH Clinical Collection, E. coli SSB, artefact control for HCV NS3 helicase inhibitor project (AID 743268); details: Cy5-oligo bound E. coli SSB, fluorescence interference
# [3] = system: Hepatitis C virus NS3 helicase; experiment: blockers of NS3h binding to DNA – biochemical, fluorescence polarization, NIH Clinical Collection, primary screen (AID 743270); details: NS3 helicase binding to Cy5-dT15 DNA, stronger effect = higher value, concentration not given here
# [4] = target: Single-stranded DNA-binding protein (Escherichia coli (strain K12)) (UniProt P0AGE0); experiment: SSB-ssDNA binding inhibitors – biochemical, fluorescence polarization, NIH Clinical Collection, counter-screen for HCV NS3 helicase inhibitor project (AID 743271; in the data active = inhibition above about 28%); details: E. coli SSB-DNA binding, stronger effect = higher value, concentration not given here
# [5] = compounds distorting NS3 helicase fluorescence signal – biochemical, NIH Clinical Collection, artefact control for HCV NS3 helicase inhibitor project (AID 743272); details: fluorescence interference counterscreen, HCV NS3 helicase assay; stronger effect = lower value;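 note: HCV NS3 helicase with a Cy5 labelled single stranded DNA probe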
# [6] = liver-stage malaria parasite load reduction – cell-based, known kinase inhibitor set, luminescence, hepatoma host viability (AID 624392); details: Plasmodium liver stage in hepatoma cells, luciferase luminescence, concentration not given here; liver cell % of control: measured here: host liver cell viability; parasite % of control: stronger effect = lower value;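 note: infected cells incubated roughly two days before readout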
smiles,measurement,setting,value
CCN(CC)C(=O)c1ccc(Nc2nc(OCC3CCCCC3)c3[nH]cnc3n2)cc1,parasite load remaining,[1],41.1% (inactive)
same,viability,[1],89.4%
NS(=O)(=O)c1ccc(N=Nc2c(O)[nH]c3ccc(Br)cc23)cc1,parasite load remaining,[1],34% (inactive)
same,viability,[1],161%
Nc1nc(Nc2ccc(S(N)(=O)=O)cc2)nn1C(=S)Nc1c(F)cccc1F,parasite load remaining,[1],8.25% (active)
same,viability,[1],93.1%
Cc1cc(Nc2nc(-c3ccccc3)nc3ccccc23)n[nH]1,parasite load remaining,[1],33.3% (inactive)
same,viability,[1],117%
O=C1NC(=O)C(c2cn(CCCn3ccnc3)c3ccccc23)=C1Nc1ccccc1,parasite load remaining,[1],35% (inactive)
same,viability,[1],61.8%
CC[C@H]1OC(=O)[C@H](C)C(=O)[C@H](C)[C@@H](O[C@@H]2O[C@H](C)C[C@H](N(C)C)[C@H]2O)[C@](C)(OC)C[C@@H](C)C(=O)[C@H](C)[C@@H]2N(CCCCn3cnc(-c4cccnc4)c3)C(=O)O[C@@]21C,fluorescence ratio,[2],0.97 (inactive)
same,inhibition,[3],-9.83% (inactive)
same,inhibition,[4],1.18% (inactive)
same,fluorescence ratio,[5],0.92 (inactive)
COc1cc(NC(=O)c2cc3cccc(OC)c3o2)cc(C(=O)Nc2cccc(C(F)(F)F)c2)c1,liver cell % of control,[6],95.6%
same,parasite % of control,[6],62.8% (inactive)
NC(=O)c1cccc(-c2cc(Oc3ccc(OC(F)(F)F)cc3)ncn2)c1,liver cell % of control,[6],101%
same,parasite % of control,[6],113% (inactive)
CN(c1ccccc1CNc1nc(Nc2ccc3c(c2)CC(=O)N3)ncc1C(F)(F)F)S(C)(=O)=O,liver cell % of control,[6],53.6% and 51.8% and 95%
same,parasite % of control,[6],7.61% (inactive) and 53% (inactive) and 167% (inactive)
COC(=O)c1ccc2c(c1)[nH]c(=O)c1c(Nc3ccc(OC(F)(F)F)cc3)ncnc12,liver cell % of control,[6],107%
same,parasite % of control,[6],97.4% (inactive)
Nc1cnc(CNc2ccccc2Cl)cn1,liver cell % of control,[6],100%
same,parasite % of control,[6],136% (inactive)
CC(C)n1cnc2c(Nc3cccc(Cl)c3)nc(N(CCO)CCCO)nc21,liver cell % of control,[6],81.2%
same,parasite % of control,[6],381% (inactive)
COc1ccc(CNc2nc(NCc3ccc(OC)cc3)c3[nH]cnc3n2)cc1,liver cell % of control,[6],92.9%
same,parasite % of control,[6],590% (inactive)
Cc1cn(-c2cc(C(=O)Nc3ccc(C)c(NC(=O)C(=O)c4c[nH]c5ccccc45)c3)cc(C(F)(F)F)c2)cn1,liver cell % of control,[6],95.9%
same,parasite % of control,[6],102% (inactive)
CCN1CCN(Cc2ccc(NC(=O)c3ccc(C)c(NC(=O)CC4NC(=O)C(Cc5ccccc5)NC4=O)c3)cc2C(F)(F)F)CC1 (configuration not stated),liver cell % of control,[6],105%
same,parasite % of control,[6],114% (inactive)
NS(=O)(=O)c1ccc(-c2ccc(C=C3C(=O)Nc4ccccc43)o2)cc1,liver cell % of control,[6],99.7%
same,parasite % of control,[6],90.6% (inactive)
CCN1CCN(Cc2ccc(NC(=O)c3cc(NC(=O)c4cnn(-c5ccccc5)c4N)cc(OC)c3)cc2C(F)(F)F)CC1,liver cell % of control,[6],109%
same,parasite % of control,[6],130% (inactive)
COc1cc(C(=O)NC2CCN(C)CC2)ccc1Nc1ncc2c(n1)N(C1CCC(O)CC1)CCC(=O)N2C (configuration not stated),liver cell % of control,[6],103%
same,parasite % of control,[6],180% (inactive)
Cn1cc(C=C2C(=O)Nc3cccnc32)c2ccccc21,liver cell % of control,[6],314% and 107% and 104%
same,parasite % of control,[6],4.91% (inactive) and 51.8% (inactive) and 41.5% (inactive)
CCN1CCN(Cc2ccc(NC(=O)c3ccc(C)c(NC(=O)c4cc(-c5ccc(Br)cc5)n[nH]4)c3)cc2C(F)(F)F)CC1,liver cell % of control,[6],90.4%
same,parasite % of control,[6],208% (inactive)
O=C(Nc1cccc(-c2csc(Nc3ccccc3)n2)c1)c1cc([N+](=O)[O-])cc(C(F)(F)F)c1,liver cell % of control,[6],92.9%
same,parasite % of control,[6],168% (inactive)
CC(C)C(CO)Nc1nc(Nc2ccc(S(=O)(=O)O)c(N)c2)c2ncn(C(C)C)c2n1 (configuration not stated),liver cell % of control,[6],101%
same,parasite % of control,[6],105% (inactive)
Cc1cn(-c2cc(NC(=O)c3ccc(C)c(NC(=O)c4cccc(-c5cn[nH]c(=O)c5)c4)c3)cc(C(F)(F)F)c2)cn1,liver cell % of control,[6],97.4%
same,parasite % of control,[6],93.8% (inactive)
CCN1C(=O)CCN(C2CCCC2)c2nc(Nc3ccc(C(=O)NC4CCN(C)CC4)cc3OC)ncc21,liver cell % of control,[6],91.7%
same,parasite % of control,[6],362% (inactive)
CC(C)CC(CO)Nc1nc(N(C)c2cccc(Cl)c2)c2ncn(C(C)C)c2n1 (configuration not stated),liver cell % of control,[6],102%
same,parasite % of control,[6],114% (inactive)
CCN1CCN(Cc2ccc(NC(=O)c3ccc(C)c(C=Cc4cnc(Nc5cc(N6CCNCC6)nc(C)n5)cn4)c3)cc2C(F)(F)F)CC1,liver cell % of control,[6],96.8%
same,parasite % of control,[6],369% (inactive)
CC(C)n1cnc2c(NCc3ccccc3)nc(NCc3ccccc3)nc21,liver cell % of control,[6],91.8%
same,parasite % of control,[6],83.2% (inactive)
COc1cc(C(=O)N2CCC(N3CCCCC3)CC2)ccc1Nc1nnc(Cl)c(Nc2ccccc2S(C)(=O)=O)n1,liver cell % of control,[6],97.3%
same,parasite % of control,[6],118% (inactive)
Cc1ccc(C(=O)Nc2cccc(C(F)(F)F)c2)cc1NC(=O)c1nccn1C,liver cell % of control,[6],99.8%
same,parasite % of control,[6],33.1% (inactive)
CC(C)C(CO)N(Cc1cccc(F)c1)c1nc(Nc2cccc(Cl)c2)c2ncn(C(C)C)c2n1 (configuration not stated),liver cell % of control,[6],91.9%
same,parasite % of control,[6],62.1% (inactive)
CCN1CCN(Cc2ccc(NC(=O)c3ccc(C)c(NC(=O)c4c[nH]c5cc(C(F)(F)F)ccc5c4=O)c3)cc2C(F)(F)F)CC1,liver cell % of control,[6],45.6%
same,parasite % of control,[6],4.19% (active)
CCN1CCN(Cc2ccc(NC(=O)c3ccc(C)c(NC(=O)C(=O)c4c[nH]c5ccccc45)c3)cc2C(F)(F)F)CC1,liver cell % of control,[6],69.8%
same,parasite % of control,[6],99.9% (inactive)
CS(=O)(=O)Nc1ccc(-c2cc(C=C3SC(N)=NC3=O)c[nH]c2=O)cc1,liver cell % of control,[6],97.7%
same,parasite % of control,[6],127% (inactive)
C=CC(=O)Nc1cccc(N2C(=O)N(c3cc(OC)cc(OC)c3)Cc3cnc(NCCCCN(CC)CC)nc32)c1,liver cell % of control,[6],102%
same,parasite % of control,[6],107% (inactive)
Cc1ccc(C(=O)Nc2cccc(C(F)(F)F)c2)cc1Nc1cncnc1,liver cell % of control,[6],102%
same,parasite % of control,[6],53.6% (inactive)
CN(c1ccc(OC(F)(F)F)cc1)c1cc(-c2cccc(C(N)=O)c2)ncn1,liver cell % of control,[6],99.1%
same,parasite % of control,[6],107% (inactive)
Cc1ccc(C(=O)Nc2cccc(C(F)(F)F)c2)cc1NC(=O)c1cnnc2ccccc12,liver cell % of control,[6],104%
same,parasite % of control,[6],44.2% (inactive)
CCN1CCN(Cc2ccc(NC(=O)c3cc(NC(=O)c4cc(-c5ccc(OC)cc5)n[nH]4)cc(OC)c3)cc2C(F)(F)F)CC1,liver cell % of control,[6],90.4%
same,parasite % of control,[6],132% (inactive)
CCN1CCN(Cc2ccc(NC(=O)c3ccc(C)c(NC(=O)c4nccn4C)c3)cc2C(F)(F)F)CC1,liver cell % of control,[6],101%
same,parasite % of control,[6],90.4% (inactive)
O=C(Nc1cccc(-c2csc(Nc3cccc(C(F)(F)F)c3)n2)c1)c1cc([N+](=O)[O-])cc(C(F)(F)F)c1,liver cell % of control,[6],98.5%
same,parasite % of control,[6],79.7% (inactive)
O=C(Nc1cccc(-c2csc(Nc3ccc(Cl)cc3)n2)c1)c1cccc(C(F)(F)F)c1,liver cell % of control,[6],97.6%
same,parasite % of control,[6],115% (inactive)
CCN1CCN(Cc2ccc(NC(=O)c3ccc(C)c(NC(=O)c4ccnnc4)c3)cc2C(F)(F)F)CC1,liver cell % of control,[6],104%
same,parasite % of control,[6],100% (inactive)
Cc1ccc(C(=O)Nc2cccc(C(F)(F)F)c2)cc1NC(=O)c1ccno1,liver cell % of control,[6],103%
same,parasite % of control,[6],87.9% (inactive)
C=CC(=O)Nc1cccc(Nc2ccnc(Nc3ccc(N4CCN(C)CC4)cc3)n2)c1,liver cell % of control,[6],92.9%
same,parasite % of control,[6],184% (inactive)
O=C(Nc1cccc(-c2csc(Nc3ccc(Cl)cc3)n2)c1)c1ccccc1,liver cell % of control,[6],90.9%
same,parasite % of control,[6],112% (inactive)
CCN1CCN(Cc2ccc(NC(=O)c3cc(NC(=O)C4=NN(c5ccccc5)C(=O)C4)cc(OC)c3)cc2C(F)(F)F)CC1,liver cell % of control,[6],100%
same,parasite % of control,[6],110% (inactive)
O=C(Nc1ccc(-c2csc(Nc3ccc(Cl)cc3)n2)cc1)c1cc([N+](=O)[O-])cc(C(F)(F)F)c1,liver cell % of control,[6],106%
same,parasite % of control,[6],97.2% (inactive)
CCN1CCN(Cc2ccc(C(=O)Nc3ccc(C)c(NCc4cnc(NC(=O)OC)cn4)c3)cc2C(F)(F)F)CC1,liver cell % of control,[6],105%
same,parasite % of control,[6],107% (inactive)
O=C(Nc1ccc(-c2csc(Nc3ccccc3)n2)cc1)c1ccccc1,liver cell % of control,[6],102%
same,parasite % of control,[6],204% (inactive)
CCN1CCN(Cc2ccc(NC(=O)c3ccc(C)c(NC(=O)c4ccno4)c3)cc2C(F)(F)F)CC1,liver cell % of control,[6],100%
same,parasite % of control,[6],100% (inactive)
C=CC(=O)Nc1cccc(Oc2ccnc3[nH]ccc23)c1,liver cell % of control,[6],102%
same,parasite % of control,[6],56.9% (inactive)
COc1cc(NC(=O)N2CCNC2=O)cc(C(=O)Nc2cccc(C(F)(F)F)c2)c1,liver cell % of control,[6],104%
same,parasite % of control,[6],223% (inactive)
Nc1ncc(-c2cccnc2)nc1C(=O)c1cccnc1,liver cell % of control,[6],98.8%
same,parasite % of control,[6],75.4% (inactive)
OCCCNc1nccc(-c2cc(Nc3cccc(Cl)c3)ncn2)n1,liver cell % of control,[6],81.8%
same,parasite % of control,[6],176% (inactive)
CC(C)C(CO)Nc1nc(Nc2cc(C(=O)O)cc(C(=O)O)c2)c2ncn(C(C)C)c2n1 (configuration not stated),liver cell % of control,[6],107%
same,parasite % of control,[6],38% (inactive)
CCN1CCN(Cc2ccc(NC(=O)c3cc(NC(=O)c4cc(C)on4)cc(OC)c3)cc2C(F)(F)F)CC1,liver cell % of control,[6],99.3%
same,parasite % of control,[6],92.3% (inactive)
O=C1NN(c2ccccc2)C(=O)C1=Cc1ccc(-c2ccc(Cl)cc2)o1,liver cell % of control,[6],98.7%
same,parasite % of control,[6],92.2% (inactive)
COc1cc(O)c2c(c1)oc(=O)c1c3cc(O)c(O)cc3oc21,liver cell % of control,[6],107%
same,parasite % of control,[6],36.8% (inactive)
C=CC(=O)Nc1ccc(Nc2ccnc(Nc3ccc(N4CCN(C)CC4)cc3)n2)cc1,liver cell % of control,[6],105%
same,parasite % of control,[6],124% (inactive)
CC(C)n1cnc2c(NCc3ccc(S(N)(=O)=O)cc3)nc(NCc3ccc(S(N)(=O)=O)cc3)nc21,liver cell % of control,[6],102%
same,parasite % of control,[6],108% (inactive)
